KB-3-1 cytotox – KB-3-1 parental cell cytotoxicity; Potency, µM (titrated, usually from 46.1 µM), actives largely listed as cytotoxic; KB-3-1 viability, CellTiter-Glo ATP luminescence, 72 h; 1.4% of 400,000 active; also: % is scaled to controls: 0 for no effect and ±100 for the full control effect; nearly all actives have a fitted effect of over 60% in size
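KB-3-1 cells, DMEM (no phenol red) + 10% FBS; compound by pin transfer, 72 h, 37 °C. Readout: CellTiter-Glo luminescence after 10 min. Data normalized, curve-fitted.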
SW480 rereplic – induces DNA re-replication in SW480 colon adenocarcinoma cells; SW480 DNA re-replication, Hoechst DNA content imaging, 48 h; Potency, µM (top dose mostly 46.1 µM), for inactives: at the highest dose re-replication activation, usual class: activators; 1.8% of 340,000 active; also: % of control where 0% means no effect; nearly all actives have a fitted effect of over 55% in size
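Image-based DNA-content assay: after two days of treatment, nuclei were labelled with the DNA dye Hoechst and imaged, and hits were compounds raising the count of nuclei showing high fluorescence intensity.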
KB-V1 cytotox – kills drug-selected multidrug resistant KB-V1 cells; KB-V1 MDR cells viability, CellTiter-Glo, 72 h; Potency, µM (series often up to 46.1 µM), usual class: cytotoxic; 3.4% of 400,000 active; also: % is scaled to controls: 0 for no effect and ±100 for the full control effect; nearly all actives have a fitted effect of over 60% in size
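In this primary screen, KB-V1 cells overexpressing P-gp are incubated with library compounds (lowest to highest concentration) for 72 h at 37 degrees C before a luminescent ATP viability read.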
HT1080-NT tox – kills 2HG-producing HT-1080-NT fibrosarcoma cells; HT-1080-NT fibrosarcoma viability, CellTiter-Glo ATP luminescence, 48 h; Potency, µM (doses to about 46.1 µM), without a hit: at the highest dose activity, negative = less viability, actives largely listed as cytotoxic; 1.6% of 360,000 active; AID 686970;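 also: NT is the 2HG producing partner of a matched IDH1 knockdown line; 0% = DMSO-treated cells and -100% = media-only wells without cells; nearly all actives have a fitted effect of over 55% in size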
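Read-out is CellTiter-Glo luminescence after 10 minutes at room temperature, following 48 hours' compound treatment of HT-1080-NT cells (750 cells/well, RPMI, 5% FBS, 37 degrees C).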
HT1080 IDH1KD tx – toxicity to HT-1080 IDH1 knockdown cells (counter line); 2% of 360,000 active; HT-1080 IDH1 knockdown viability, ATP luminescence, 48 h; Potency, µM (titrated, usually from 46.1 µM), inactives show at the top dose activity, negative = toxicity, actives largely listed as cytotoxic;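 also: 0% = DMSO wells and -100% = cell-free medium wells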
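% activity derives from luminescence (CellTiter-Glo), normalised to DMSO and no-cell wells. HT-1080-IDH1KD cells, 750/well, had 48 h compound exposure at 37 °C.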
MCF10A rerep – induces DNA re-replication in MCF 10a normal breast cells; 2.9% of 350,000 active; AID 624296; Potency, µM (titrated, usually from 46.1 µM), without a hit: top-dose activity, positive = re-replication, hits mostly activators; MCF 10A DNA re-replication, Hoechst nuclear intensity, 48 h; also: % of control where 0% means no effect; nearly all actives have a fitted effect of over 50% in size
* hit, by the source's call; i = inactive; ? = inconclusive; . = no result shown; ! = a repeat was not active; [ ] = dose if it differs, or a comment. Sampled rows, rich in hits. Any-hit rate of the full collection: about 7.9%. Calls follow the shape of the dose curve; as a rule, active = well fitted curve in the direction sought with a large enough effect; inconclusive = small, poorly fitted or top-dose-only effect, or another doubt; inactive = no such curve, though single readings can be large; an effect the other way counts as inactive or inconclusive. Potency is read from the fitted curve at half-maximal effect.

SMILES | KB-3-1 cytotox | SW480 rereplic | KB-V1 cytotox | HT1080-NT tox | HT1080 IDH1KD tx | MCF10A rerep
CC(C)CN(CC(C)C)C(=S)Nc1ccc(Cl)cc1 | i | 10.2% | i | -23.8% | ? | 18.4µM*
CCOC(=O)CSc1nc2c(sc3ccccc32)c(=O)n1CCCN1CCOCC1 | i | -9.2% | 14.6µM* | -2.4% | -4.8% | 4.8%
CCOc1ccc(NC(=O)c2sc(-n3nc(C)c(CCC(C)C)c3C)nc2C)cc1 | i | . | i | . | . | .
O=C(CCc1nc(-c2cccs2)no1)Nc1cccc([N+](=O)[O-])c1 | i | . | i | . | . | .
CN1CCN(c2ncnc3c2c(-c2ccccc2)cn3-c2ccc(F)cc2)CC1 | i | ? | i | 23.1µM* | 23.1µM* | ?
Nc1cc(S(=O)(=O)Nc2ccc(Cl)cc2)ccc1N1CCOCC1 | 23.1µM* | 3.8% | ? | ? | -12.4% | ?
Cc1ccc2nc(-c3sc4nc(C)cc(C)c4c3N)[nH]c2c1 | ? | 11.6µM* | ? | 2.6% | 3.1% | 10.3µM*
CCCOc1ccc(F)cc1-c1cc(C(=O)NCc2cc(OC)cc(OC)c2)[nH]n1 | i | . | i | -23.2% | -25.9% | .
CN(C)C1=NC[C@H](Cc2ccccc2)N1CCCC1CCCC1 | i | ? | i | 20.6µM* | ? | 1.3%
O=C(CSc1nnc2scc(-c3ccc(Cl)cc3)n12)Nc1ccccc1F | i | . | i | . | . | .
C=CS(=O)(=O)c1sc(Cl)c(N2CCOCC2)c1[N+](=O)[O-] | i | 11.5% | i | ? | 10.3µM* | 19.6%
O=C(NCc1ccc(F)cc1)C(=O)NCC1OCCN1S(=O)(=O)c1cc(F)ccc1F (configuration not stated) | i | . | i | 7.8% | 4.7% | .
COc1ccc(CN2CCC3CC2c2cc(-c4cccc(C)c4)ccc23)cc1 (configuration not stated) | i | ? | i | -18.3% | -22.2% | 9.2µM*
CCc1ccc(-n2nc(C)c3c(C(=O)Nc4cc(C)c(Cl)cc4OC)cc(C)nc32)cc1 | i | . | i | . | . | .
CN1CCN(CCCNc2nc3ccccc3c3nc(-c4ccccc4)nn23)CC1 | i | ? | i | 11.0% | 24.5% | ?
Cc1c(C(=O)NCCS(=O)(=O)N2CCN(c3ccccc3F)CC2)cccc1[N+](=O)[O-] | 23.1µM* | ? | ? | ? | ? | ?
CCC1CCC(C(=O)NC(C(=O)NCCN(CC(C)C)CC(C)C)C(C)C)CC1 (configuration not stated) | i | . | i | . | . | .
CC1CC(C)(C)CC2(C1)NC(=O)N(CC(=O)OCc1ccc(Br)cc1)C2=O (configuration not stated) | i | 4.0% | 16.4µM* | -5.4% | ? | ?
CCC(C)NC(=O)c1ccc2nc(Cc3ccc(OC)cc3)oc2c1 (configuration not stated) | i | -0.6% | i | 2.5% | -2.7% | -1.9%
Cc1cc(C)c2nc(N(CCCN(C)C)C(=O)c3ccc(S(=O)(=O)N4CCCCCC4)cc3)sc2c1 | ? | ? | ? | 16.4µM* | 16.4µM* | ?
COc1ccc(-c2cn(Cc3ccc(C(=O)c4ccccc4)cc3)nn2)cc1 | 4.11µM*! | ? | 2.59µM*! | ? | ? | 2.59µM*
CCOCCCNC(=O)/C(C#N)=C/c1ccc(Cl)c([N+](=O)[O-])c1 | ? | -4.2% | ? | 23.1µM* | 32.6µM* | 18.4µM*
COc1ccccc1NC(=O)Nc1nc(C(N)C2CCCCC2)cs1 (configuration not stated) | i | . | i | 16.4µM* | ? | .
Cc1cc(F)ccc1-c1cc(C(=O)NC(C)C)[nH]n1 | i | . | i | ? | 15.7% | .
CCOC(=O)c1ccc(NC(=O)c2cc3sccc3n2Cc2ccc(Cl)cc2)cc1 | i | . | i | . | . | .
SMILES | KB-3-1 cytotox | SW480 rereplic | KB-V1 cytotox | HT1080-NT tox | HT1080 IDH1KD tx | MCF10A rerep
Cc1cccc(C)c1-n1nnnc1C(c1ccnc2ccccc12)N1CCN(C(=O)OC(C)(C)C)CC1 (configuration not stated) | i | . | ? | 4.7% | 2.6% | .
CC(=O)Nc1cccc(-c2ccnc3c2CC(C(=O)NCc2cccc(Cl)c2)O3)c1 (configuration not stated) | ? | . | i | ? | ? | .
Cc1ccccc1-n1nc2c(c1NC(=O)c1ccc(Br)o1)CSC2 | i | 5.3% | 13µM* | 0.1% | -0.2% | 23.3%
Cc1cccc(C(=O)N2CCc3cc(CNC(=O)CCc4ccccc4)ccc32)c1 | i | . | i | . | . | .
OC[C@@H]1[C@@H](c2ccccc2)C(c2ccc(F)cc2)=NN1c1ccccc1 | ? | 20.6µM* | i | ? | ? | ?
CCOC(=O)c1cccc(NC(=O)CN2C(=O)c3ccccc3Sc3ncccc32)c1 | i | . | i | . | . | .
CCN=C(NS(=O)(=O)c1ccc(Br)cc1)c1ccc(Cl)cc1 | i | -73.3% | ? | -5.5% | 0.6% | 1.84µM*
Cc1cc(C)c2cc(C#N)c(NCCCN)nc2c1 | i | . | ? | ? | -24.9% | .
COc1ccc(-c2noc(N(c3cccc(Cl)c3)c3nc(-c4ccc(OC)c(OC)c4)no3)n2)cc1OC | i | . | i | . | . | .
O=C(NNS(=O)(=O)c1ccc(F)cc1)c1ccccc1F | i | 18.4µM* | i | 2.3% | 7.5% | -1.1%
O=C(/C=C/c1c(Cl)cccc1Cl)NCCCn1ccnc1 | i | ? | i | -8.3% | -3.6% | 23.1µM*
Cc1cc(C)n(-c2cc(C(C)(C)C)nc3c(-c4ccccc4)cnn23)n1 | i | 0.5% | ? | ? | ? | 20.6µM*
COc1cccc(S(=O)(=O)NCC(=O)Nc2ccc(C(C)(C)C)cc2)c1 | i | -4.6% | 16.4µM* | 1.8% | -9.2% | 0.9%
O=C(NC(Cc1ccccc1)C(=O)O)c1ccco1 (configuration not stated) | i | ? | i | 0.1% | -7.5% | 1.4%

High-throughput results deposited in PubChem BioAssay by National Center for Advancing Translational Sciences (NCATS).
